Test results from the supplement of paper PMC10646978.
± gives the standard deviation.

Tests used:
Details in all cases: modulator concentration 10 µM
[1] = system: RAW-Dual (murine macrophage reporter line); assay: NF-kB reporter (SEAP) activity fold change vs agonist alone; higher = enhanced NF-kB activity
In short: (§1)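 Overnight stimulation with a PRR agonist followed pre-incubation for 1 hour at 37 °C with compound at 10 μM final. This was done in RAW-Dual murine macrophage reporter cells seeded at 50 000 per well in 384-well plates. NF-κB (SEAP, QUANTI-Blue absorbance at 620 nm) and IRF (Lucia luciferase, QUANTI-Luc luminescence) were read from the supernatant. Each reporter's fold change relative to the mean agonist-only control on the same plate was averaged over replicate plates.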

[2] = system: RAW-Dual (murine macrophage reporter line); assay: IRF reporter (Lucia luciferase) activity fold change vs agonist alone; higher = enhanced IRF activity
In short: as §1

[3] = system: RAW-Dual (murine macrophage reporter line); assay: viability score (confluency relative to resting cells, overnight) (fraction); higher = more viable, active = viable (0.7 or more)
In short: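 Confluency was the readout: RAW-Dual macrophages were imaged with IncuCyte after an overnight exposure to compound at 10 μM final. IncuCyte software produced two masks over all imaged wells. The viability score expresses confluency against resting cells, and both masks had to exceed 70% of resting cells for a compound to meet the cutoff.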

[4] = agonist: CpG ODN 1826 0.5 ug/mL

SMILES	NF-kB reporter [1, 4]	NF-kB reporter ([1]; agonist: LPS 0.1 ug/mL)	NF-kB reporter ([1]; agonist: MPLA […])	IRF reporter ([2]; agonist: 3'3'-cGAMP 10 ug/mL)	IRF reporter ([2]; agonist: LPS 0.1 ug/mL)	IRF reporter ([2]; agonist: MPLA […])	viability score [3]
CC1CC(OC(=O)C(O)c2ccccc2)CC(C)(C)N1C (centres undefined) [Prestw-794]	1.07 ± 0.17	1.25 ± 0.12	1.02 ± 0.08	0.97 ± 0.027	1.09 ± 0.2	1.22 ± 0.15	1 (active)
COc1ccccc1-c1noc(C2CN(S(=O)(=O)N(C)C)C2)n1	0.972 ± 0.051	0.982 ± 0.083	1.29 ± 0.09	1.02 ± 0.047	1.27 ± 0.26	1.54 ± 0.51	0.993 (active)
CC(C)(C)C(=O)NCc1cccnc1-c1cccnc1	0.968 ± 0.052	1.02 ± 0.1	0.892 ± 0.047	0.972 ± 0.052	0.982 ± 0.061	0.97 ± 0.13	1.01 (active)
COc1cccc(C2Nc3ccccc3-c3nnc(SC)nc3O2)c1OCC(=O)O (centres undefined)	0.989 ± 0.099	0.988 ± 0.054	0.864 ± 0.082	1.03 ± 0.068	1.65 ± 0.11	1.24 ± 0.076	1 (active)
Cc1ccc(-c2ccc3nnc(CCC(=O)NCc4ccc(C(F)(F)F)cc4)n3n2)cc1C	0.671 ± 0.041	1.04 ± 0.086	1.04 ± 0.07	0.747 ± 0.047	1.15 ± 0.23	1.16 ± 0.41	0.94 (active)
CN(C)CCCN1c2ccccc2CCc2ccccc21.Cl	0.827 ± 0.069	1.04 ± 0.1	1.2 ± 0.07	0.737 ± 0.043	0.935 ± 0.089	0.824 ± 0.093	0.883 (active)
CCOc1ccccc1O[C@H](c1ccccc1)[C@H]1CNCCO1.CS(=O)(=O)O	0.873 ± 0.095	0.979 ± 0.061	1.03 ± 0.055	0.82 ± 0.045	0.905 ± 0.15	0.897 ± 0.074	0.99 (active)
CCC1(CC)Cc2ccccc2C(CC(=O)N2CCOCC2)=N1.O=S(=O)(O)O	0.627 ± 0.058	1.13 ± 0.072	1.16 ± 0.096	0.601 ± 0.044	0.964 ± 0.074	1.16 ± 0.21	0.829 (active)
Cc1ccc(COc2cccc(C=C3SC(=S)NC3=O)c2)cc1	0.611 ± 0.06	0.803 ± 0.13	0.992 ± 0.088	0.793 ± 0.08	1.18 ± 0.069	1.3 ± 0.11	1.02 (active)
O=C(NN=Cc1c(O)ccc2ccccc12)c1[nH]ncc1I	1.93 ± 0.15	1.24 ± 0.081	1.4 ± 0.063	0.491 ± 0.021	1.32 ± 0.076	1.3 ± 0.094	0.906 (active)
COC(=O)C=C1SC(Nc2ccc(Cl)c(Cl)c2)=NC1=O	1.13 ± 0.081	0.966 ± 0.091	0.968 ± 0.035	0.988 ± 0.11	0.982 ± 0.11	0.966 ± 0.23	0.994 (active)
COc1ccc(C=C(NC(=O)c2ccccc2)C(=O)NCCC(=O)OCc2ccccc2)cc1	0.996 ± 0.082	1.04 ± 0.096	0.875 ± 0.073	0.841 ± 0.024	1.4 ± 0.14	1.11 ± 0.22	1.01 (active)
CC1CCc2c(N3CCC(O)CC3)c(F)cc3c(=O)c(C(=O)O)cn1c23 (centres undefined)	0.975 ± 0.091	0.889 ± 0.051	0.992 ± 0.051	1.03 ± 0.077	0.897 ± 0.046	0.946 ± 0.11	0.995 (active)
C#CCN(C)Cc1ccccc1.Cl	0.99 ± 0.11	0.895 ± 0.059	0.98 ± 0.021	0.967 ± 0.075	1.01 ± 0.11	0.833 ± 0.2	0.999 (active)
COc1cccc(CCc2ccccc2OCC(CN(C)C)OC(=O)CCC(=O)O)c1.Cl (centres undefined)	0.428 ± 0.063	0.948 ± 0.3	0.925 ± 0.057	0.512 ± 0.018	1.25 ± 0.31	0.984 ± 0.19	0.995 (active)
Cn1c2c(c3ccccc31)CCCC2NC=O (centres undefined)	0.787 ± 0.061	0.931 ± 0.06	1.03 ± 0.09	0.93 ± 0.042	1.36 ± 0.082	1.44 ± 0.14	1 (active)
O=C1C(CCS(=O)c2ccccc2)C(=O)N(c2ccccc2)N1c1ccccc1 (centres undefined)	0.833 ± 0.042	0.955 ± 0.076	0.954 ± 0.056	1.01 ± 0.068	1.22 ± 0.2	1.31 ± 0.44	1.02 (active)
Cc1ccc(CCC(=O)N2CC(N3C(=O)C4CC=CCC4C3=O)C2)cc1F (centres undefined)	0.728 ± 0.26	1.1 ± 0.1	1 ± 0.044	0.741 ± 0.037	1.05 ± 0.12	0.87 ± 0.092	1 (active)
COc1ccc(-c2oc3ccc(OC)cc3c2C(=O)Nc2ccccc2C)cc1	0.917 ± 0.047	1.17 ± 0.092	0.959 ± 0.073	1 ± 0.055	1.1 ± 0.073	1.12 ± 0.11	1 (active)
CN(C)CCC=C1c2ccccc2C=Cc2ccccc21.Cl	0.43 ± 0.079	1.25 ± 0.15	1.13 ± 0.069	0.406 ± 0.019	1.61 ± 0.14	1.18 ± 0.13	0.918 (active)
Oc1ccccc1-c1cc(C(F)(F)F)on1	1.02 ± 0.08	0.982 ± 0.068	0.956 ± 0.096	0.349 ± 0.023	1.06 ± 0.066	1.12 ± 0.1	0.361 (inactive)
O=C(NCCO)c1cc(C(=O)NCCO)cc(C(=O)NCCO)c1	0.964 ± 0.065	1.05 ± 0.064	0.923 ± 0.054	0.981 ± 0.043	1.36 ± 0.099	1.18 ± 0.29	1.01 (active)
COc1cccc(N2CCN(C3CCN(CC4CCOCC4)CC3)CC2)c1	0.75 ± 0.078	1.03 ± 0.11	1.22 ± 0.17	0.901 ± 0.043	1.26 ± 0.23	1.42 ± 0.49	0.966 (active)
O=C(CSC1CC(=O)N(c2ccc(C(=O)O)cc2)C1=O)Nc1ccc(Cl)cc1 (centres undefined)	0.921 ± 0.11	0.931 ± 0.16	1.05 ± 0.046	0.396 ± 0.085	0.99 ± 0.045	0.982 ± 0.12	1 (active)
O=C1NC(=O)[C@@H](c2cn3c4c(cccc24)CCC3)[C@@H]1c1c[nH]c2ccccc12	1.1 ± 0.051	1.02 ± 0.17	1.12 ± 0.13	0.971 ± 0.058	0.921 ± 0.18	0.948 ± 0.27	1.01 (active)
COc1ccc(CNC23CC4CC(CC(C4)C2)C3)cc1OC	0.937 ± 0.072	0.899 ± 0.13	0.891 ± 0.092	0.959 ± 0.03	1.1 ± 0.23	1.1 ± 0.17	1.01 (active)
CC(=O)Oc1ccc2c(C)c(Cl)c(=O)oc2c1C	1.14 ± 0.24	1.01 ± 0.08	0.96 ± 0.1	0.93 ± 0.024	1.25 ± 0.19	1.19 ± 0.16	1.01 (active)
